From PubChem BioAssay (Tox21)
Values without a mark were called inactive. Inconclusive results are not listed. A call without a number means that no potency is given here. The source made the active and inactive calls. Unless noted, calls follow the shape of the dose curve; as a rule, active = well fitted curve in the direction sought with a large enough effect in the repeat runs; inconclusive = weak or mixed curves; inactive = no such curve, though single readings can be large; an effect the other way counts as inactive or inconclusive.

Tests used:
[1] = qHTS assay to identify small molecule agonists of H2AX - cell viability counter screen (AID 1224847; calls by dose curve; also: nearly all actives have a fitted effect of over 30% in size; also: potency is read from the fitted curve at half-maximal effect)
In short: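 Counter-screen for viability: CellTiter-Glo ATP luminescence read after 3 h compound treatment (15-point titration, 0.76% DMSO final) of CHO-K1 cells at 37C, with 30 min room-temperature reagent incubation.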

[2] = qHTS RealTime-Glo MT Cell Viability Assay in HepG2 cells - 24 hour (AID 1224867); also: nearly all actives have a fitted effect of over 50% in size; also: potency is read from the fitted curve at half-maximal effect
In short: (§1)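 Viability was tracked continuously by NanoLuc luminescence from prosubstrate reduced by living HepG2 cells, at successive time points over 40 h of compound exposure. Cells with reagent were preincubated 5 h at 37 °C before compound addition.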

[3] = qHTS RealTime-Glo MT Cell Viability Assay in HEK293 cells - 32 hour (AID 1224868); also: nearly all actives have a fitted effect of over 50% in size; also: potency is read from the fitted curve at half-maximal effect
In short: (§2)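 Viability tracked continuously by luminescence as live cells reduce a prosubstrate for NanoLuc; HEK293 cells preincubated 5 h, compound-treated at 37 C, and read at 0, 8, 16, 24, 32 and 40 h.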

[4] = A CellTox Green Cytotoxicity Assay to monitor cytotoxicity in HEK293 cells - 0 hour (AID 1224869); also: nearly all actives have a fitted effect of over 50% in size
In short: (§3)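 Dead-cell fluorescence measured kinetically: asymmetric cyanine dye, HEK293, 600 cells/well, 5 h settle, 23 nL cpd/DMSO, 37 C, reads 0–40 h every 8 h.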

[5] = qHTS RealTime-Glo MT Cell Viability Assay in HepG2 cells - 40 hour (AID 1224870); also: nearly all actives have a fitted effect of over 50% in size; also: potency is read from the fitted curve at half-maximal effect
In short: (§4)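 HepG2 cells mixed with RealTime-Glo MT reagents (NanoLuc plus cell-permeant prosubstrate) were seeded at 600 cells/well, incubated 5 h at 37 C/5% CO2, then pinned with compounds in DMSO; nonlytic luminescence tracked viability during 40 h treatment.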

[6] = A CellTox Green Cytotoxicity Assay to monitor cytotoxicity in HEK293 cells - 40 hour (AID 1224871); also: nearly all actives have a fitted effect of over 45% in size; also: potency is read from the fitted curve at half-maximal effect
In short: as §3

[7] = qHTS RealTime-Glo MT Cell Viability Assay in HEK293 cells - 16 hour (AID 1224872); also: nearly all actives have a fitted effect of over 50% in size; also: potency is read from the fitted curve at half-maximal effect
In short: as §2

[8] = qHTS RealTime-Glo MT Cell Viability Assay in HepG2 cells - 8 hour (AID 1224873); also: nearly all actives have a fitted effect of over 55% in size; also: potency is read from the fitted curve at half-maximal effect
In short: as §4

[9] = qHTS RealTime-Glo MT Cell Viability Assay in HEK293 cells - 40 hour (AID 1224874); details: RealTime-Glo luminescence; max response: active compounds read low; also: nearly all actives have a fitted effect of over 50% in size; also: potency is read from the fitted curve at half-maximal effect
In short: (§5)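 600 HEK293 cells per well, dispensed already mixed with RealTime-Glo MT reagents. Compound dosing came 5 h later. The same wells were read for luminescence at 0, 8, 16, 24, 32 and 40 h of exposure at 37 C.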

[10] = A CellTox Green Cytotoxicity Assay to monitor cytotoxicity in HEK293 cells - 24 hour (AID 1224875); also: series mostly up to about 77 µM; nearly all actives have a fitted effect of over 45% in size
In short: as §3

[11] = A CellTox Green Cytotoxicity Assay to monitor cytotoxicity in HepG2 cells - 24 hour (AID 1224878); also: nearly all actives have a fitted effect of over 45% in size
In short: (§6)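 First, HepG2 cells (600/well) mixed with reagent were plated; second, after 5 h at 37 C they received compounds via pintool; third, fluorescence was measured at 0 h through 40 h at 8 h intervals.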

[12] = qHTS RealTime-Glo MT Cell Viability Assay in HEK293 cells - 0 hour (AID 1224880); also: top concentration of the series differs between compounds; nearly all actives have a fitted effect of over 45% in size
In short: as §5

[13] = A CellTox Green Cytotoxicity Assay to monitor cytotoxicity in HEK293 cells - 32 hour (AID 1224881); also: nearly all actives have a fitted effect of over 40% in size
In short: as §3

[14] = A CellTox Green Cytotoxicity Assay to monitor cytotoxicity in HepG2 cells - 0 hour (AID 1224882); also: nearly all actives have a fitted effect of over 35% in size
In short: as §6

[15] = A CellTox Green Cytotoxicity Assay to monitor cytotoxicity in HepG2 cells - 32 hour (AID 1224883); also: nearly all actives have a fitted effect of over 50% in size; also: potency is read from the fitted curve at half-maximal effect
In short: as §6

[16] = A CellTox Green Cytotoxicity Assay to monitor cytotoxicity in HepG2 cells - 16 hour (AID 1224876); also: nearly all actives have a fitted effect of over 45% in size; also: potency is read from the fitted curve at half-maximal effect
In short: as §6

[17] = qHTS RealTime-Glo MT Cell Viability Assay in HepG2 cells - 32 hour (AID 1224877); also: nearly all actives have a fitted effect of over 55% in size; also: potency is read from the fitted curve at half-maximal effect
In short: as §1

[18] = A CellTox Green Cytotoxicity Assay to monitor cytotoxicity in HepG2 cells - 40 hour (AID 1224879); also: nearly all actives have a fitted effect of over 40% in size; also: potency is read from the fitted curve at half-maximal effect
In short: as §6

Structure (SMILES)	Potency [1]	Potency [2]	Potency [3]	Potency [4]	Potency [5]	Potency [6]	Potency [7]	Potency [8]	max response [9] [%]	Potency [10]	Potency [11]	Potency [12]	Potency [13]	Potency [14]	Potency [15]	Potency [16]	Potency [17]	Potency [18]	Potency [9]
CC(C)=NNC(N)=S	inactive	inactive	inactive	inactive	inactive	inactive	inactive	inactive	3.34	inactive	inactive	inactive	inactive	inactive	inactive				
CCOC(=O)[C@H](O)[C@@H](O)C(=O)OCC	inactive	inactive	inactive	inactive	inactive	inactive	inactive	inactive	5.68	inactive	inactive	inactive		inactive	inactive	inactive	inactive	inactive	
CCOC=C(C(=O)OCC)C(=O)OCC	inactive	inactive	inactive	inactive	inactive	inactive		inactive	-0.307	inactive	inactive	inactive	inactive	inactive	inactive	inactive	inactive	inactive	
Cn1c(=O)[nH]c2ncn(C)c2c1=O	inactive	inactive	inactive	inactive	inactive		inactive	inactive	3.46	inactive	inactive	inactive	inactive	inactive	inactive	inactive	inactive	inactive	
CCC(O)CO (centres undefined)	inactive	inactive	inactive	inactive	inactive	inactive	inactive	inactive	-1.31	inactive	inactive	inactive		inactive	inactive	inactive	inactive	inactive	
[Cl][Eu]([Cl])[Cl]	inactive	inactive	inactive	inactive	inactive	inactive	inactive	inactive	-1.1	inactive	inactive	inactive		inactive	inactive	inactive	inactive	inactive	
Cc1ccc(N=Nc2c(O)ccc3ccccc23)c(C)c1	inactive	inactive	inactive	inactive	inactive	inactive		inactive	-8.3	inactive	inactive			inactive	inactive	inactive	inactive	inactive	
C/C(=N\[Si](C)(C)C)O[Si](C)(C)C	inactive	inactive	inactive	inactive	inactive	inactive	inactive	inactive	-1.35	inactive		inactive	inactive	inactive	inactive	inactive	inactive	inactive	
CC1(C)[C@H](C(=O)OCc2cccc(Oc3ccccc3)c2)[C@@H]1C=C(Cl)Cl	inactive	inactive	inactive	inactive	inactive	inactive		inactive	4.05	inactive		inactive	inactive		inactive	inactive	inactive	inactive	
CCC(=O)OC/C=C(\C)CCC=C(C)C	inactive	inactive	inactive	inactive	inactive		inactive	inactive	-0.115	inactive		inactive	inactive	inactive	inactive	inactive	inactive	inactive	
Cc1cc(F)ccc1-c1cc(N2CC[C@@H](O)[C@H]2CO)ncc1N(C)C(=O)C(C)(C)c1cc(C(F)(F)F)cc(C(F)(F)F)c1	70.2 µM (active)	38.3 µM (active)	17.1 µM (active)	inactive	43 µM (active)	43 µM (active)	30.4 µM (active)	38.3 µM (active)						inactive	43 µM (active)	43 µM (active)	38.3 µM (active)	43 µM (active)	17.1 µM (active)
Cc1ccc2sc3cccc(C)c3c2c1	inactive	inactive	inactive	inactive	inactive	inactive	inactive	inactive	12.7	inactive	inactive	inactive	inactive		inactive	inactive	inactive	inactive	
